In the library only some 7.8% were active in any assay of this set; here they are far more common.
Vaccinia Venus: inhibitors of vaccinia virus (Venus reporter); actives 0.46% (n = 330,000); Potency, µM (doses to about 36.5 µM), for inactives: at the highest dose activity change, negative = inhibition, hits mostly inhibitors; Vaccinia virus Venus reporter expression, fluorescence; calls by dose curve; tested in A549 cells; note: potency is the fitted concentration of half-maximal effect; nearly all actives have a fitted effect of over 30% in size
HCMV antiviral: blocks human cytomegalovirus replication; HFF cells, HCMV-luciferase reporter, 72 h; stronger effect = lower value; AID 1259415; activity change, negative = inhibition, % at 57.5 µM; actives 4.5% (n = 410,000); in the data active = activity change below about -60%; inconclusive = no clear call, values can overlap the other calls; inactive = above about -39%
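Human foreskin fibroblasts infected with luciferase-reporter HCMV at MOI 1 PFU/cell, compounds at two doses. Luciferase measured 72 h post infection; normalized to buffer-only basal and Salinomycin (10uM) controls.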
LASV entry inh: blocks Lassa virus binding to or entry into cells; Lassa virus pseudotype entry inhibition, cell reporter; Potency, µM (highest dose often 37.9 µM), for the others: at the top dose activity change, negative = inhibition, usual class: inhibitors; actives 1.2% (n = 300,000); AID 540256; calls by dose curve; tested in HEK293 cells; note: potency is the fitted concentration of half-maximal effect; nearly all actives have a fitted effect of over 50% in size
Vaccinia mCherry: vaccinia inhibition (mCherry reporter) | actives 0.63% (n = 310,000) | Vaccinia virus mCherry reporter infection, fluorescence | Potency, µM (series often up to 36.5 µM), for inactives: at the highest dose activity change, negative = inhibition, hits mostly inhibitors; calls by dose curve; tested in A549 cells; note: potency is the fitted concentration of half-maximal effect; nearly all actives have a fitted effect of over 35% in size
HCV inhibitor: blocks hepatitis C virus; Huh7.5.1 HCVcc-Cre infection, luciferase reporter, 44 h; actives 3.4% (n = 340,000); Potency, µM (top dose mostly 41.8 µM), for the others: at the top dose activity change, negative = inhibition, usual class: inhibitors; active = well fitted inhibition curve with a large enough effect; inconclusive = small, poorly fitted or top-dose-only effect, or another doubt; inactive = no such curve, though single readings can be large or run the other way; note: potency is the fitted concentration of half-maximal effect
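Whole-lifecycle infectious HCVcc-Cre system; cells 1,000/well, compound then virus (~0.5 moi) added 4 h after plating, 44 h culture. Luciferase read 15 sec following 15 min substrate incubation, room temp.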
MARV entry inh: inhibitors of Marburg virus binding or cell entry. Marburg virus pseudotyped entry inhibition, cell reporter. Potency, µM (top dose mostly 37.8 µM), without a hit: top-dose activity change, negative = inhibition, hits mostly inhibitors. actives 1.8% (n = 300,000). AID 540276; calls by dose curve; tested in HEK293 cells; note: potency is the fitted concentration of half-maximal effect
The depositor's hits bear a star; i = inactive; ? = inconclusive; nt = no result given; + = active, no number; ! = not confirmed by another sample; [ ] = dose if it differs, or a comment. % is set by controls: 0 for no effect and ±100 for the full control effect.

SMILES | Vaccinia Venus | HCMV antiviral | LASV entry inh | Vaccinia mCherry | HCV inhibitor | MARV entry inh
COc1cc2ccccc2cc1C(=O)Nc1nccs1 | -6.9% | 212.5 | nt | 17.2% | 11.2µM* | nt
O=C(Cn1c(SCCOc2ccccc2)nc2ccccc21)N1CCOCC1 | -3.4% | 1.1 | 14.0%[46.1 µM] | -7.5% | nt | -2.1%[46.1 µM]
Cc1cccc(N(CC(O)Cn2c3ccccc3c3ccccc32)S(=O)(=O)c2ccc(F)cc2)c1 (stereo not given) | -15.6% | -107.5* | ? | -14.5% | nt | ?
CCSc1nc(C2CC2)cc(-c2ccco2)c1C#N | -22.1% | -11.3 | 5.3% | nt | ? | -3.5%
Cn1c(/C=C/c2cccc([N+](=O)[O-])c2)c([N+](=O)[O-])c(=O)n(C)c1=O | ? | -102.3* | ? | ? | ? | 8.91µM*
Cc1ccccc1NC(=O)CSc1cn(CC(=O)N(C(C)C)C(C)C)c2ccccc12 | -7.5% | ? | 1.3%[46.1 µM] | 1.0% | nt | nt
C#CCN(C1CCCC1)S(=O)(=O)C=C | -70.1% | nt | nt | ? | nt | nt
Cc1ccc(NCc2ccc(O)c3ncccc23)cc1 | -9.4% | -23.4 | ? | i | 5.62µM* | ?
CC(C)[C@H]1C(=O)Nc2ccccc2N1C(=O)N[C@@H](Cc1ccccc1)C(=O)N[C@@H](C(=O)O)c1ccccc1 | 5.5% | 9.7 | nt | 6.1% | 3.8% | nt
O=C(c1cccs1)N(CCN1CCCCC1)CC1CCCN(C2CCCC2)C1 (stereo not given) | nt | 10.8 | nt | nt | ? | nt
CCOc1cc(CNC(=O)c2ccc3nc(CCc4ccccc4)oc3c2)ccc1OC | -11.2% | -1.0 | ? | -16.9% | nt | nt
CCOC(=O)c1c(C)[nH]c(C)c1C(=O)COC(=O)c1ccc(S(=O)(=O)N(CC)CC)cc1 | nt | -24.5 | ? | nt | 25.1µM* | -26.0%
COc1ccc(-c2cc(C(=O)NCc3ccc(F)cc3)c3c(-c4ccc(F)cc4)[nH]nc3n2)cc1OC | ? | -101.0* | ? | ? | nt | nt
COc1cc(OC)c(N(C)S(=O)(=O)c2cccc(C(=O)Nc3nccs3)c2)cc1Cl | -20.0% | ? | ? | -8.6% | ? | 8.91µM*
O=C(NC1CC2CCCC(C1)N2Cc1ccccc1)c1cccc(Cl)c1 (stereo not given) | -5.0% | -39.6 | 1.4% | -14.4% | -6.8% | 1.26µM*
N[C@H]1C(O)O[C@H](CO)[C@@H](O)[C@@H]1O (stereo not given in full) | -11.7% | -11.3 | nt | i | -2.3% | nt
Cc1ccc(Cn2ncc3c(N4CCN(Cc5ccc(Cl)cc5)CC4)ncnc32)cc1 | -18.4% | -82.1* | ? | -26.6% | 4.47µM* | 2.82µM*
COc1ccc(C(=O)OCC(=O)Nc2ccc(OC)c(S(=O)(=O)N3CCCCC3)c2)cc1[N+](=O)[O-] | -6.6% | 0.9 | ? | -21.8% | ? | 4.3%[46.1 µM]
CO/N=C/NC(=O)N1OC[C@@H]2COc3ccc4ccccc4c3[C@@H]21 | -14.1% | 1.5 | 9.1% | nt | -0.6% | -10.1%
c1ccc(-c2cc(-c3ccccc3)[n+](-c3ccccc3)c(-c3ccccc3)c2)cc1 | ? | -101.2* | ? | -39.9% | ? | ?
Cc1noc(/C=C/N(C)C)c1S(=O)(=O)N1CCCC(C(=O)NCc2ccc(Cl)cc2)C1 (stereo not given) | -13.8% | -10.3 | 20.0%[14.3 µM] | -13.2% | nt | ?
COc1ccc(N2CC(O)(c3ccc(OC(F)F)cc3)[N+]3=C2CCCC3)cc1 (stereo not given) | -0.6% | -33.0 | 2.7% | -14.9% | 6.4% | ?
COc1ccccc1CNS(=O)(=O)c1cc(C(=O)Nc2cccc(C(F)(F)F)c2)ccc1F | ? | -66.6* | ? | -15.7% | nt | nt
CCOC(=O)C1(CCc2ccccc2)CCN(C2Cc3ccccc3C2)CC1 | -4.3% | -4.5 | -11.8% | -11.8% | -26.9% | -20.2%[46.1 µM]
Cc1cccc(NC(=S)NCc2ccc(F)cc2)c1 | 0.1% | -13.1 | ? | -10.2% | -8.0% | -11.2%
SMILES | Vaccinia Venus | HCMV antiviral | LASV entry inh | Vaccinia mCherry | HCV inhibitor | MARV entry inh
N#C/C(=C/c1cn(-c2ccccc2)nc1-c1cccc(OCc2ccccc2)c1)C(=O)NCCCn1ccnc1 | ? | 15.6 | ? | -25.6% | ? | 11.2µM*
O=C(O)COc1ccccc1/C=N/NC(=O)c1cc(-c2ccccc2)nc2ccccc12 | -11.2% | + | 4.1% | -14.9% | 12.4% | -5.5%
Cc1ccc(C2c3c(-c4cc(C)ccc4O)n[nH]c3C(=O)N2Cc2ccco2)cc1 (stereo not given) | ? | -33.1 | ? | -12.5% | nt | ?
CCOC(=O)Cc1csc(NC(=O)c2ccc(N3CCOCC3)cc2[N+](=O)[O-])n1 | nt | 18.2 | nt | nt | 11.2µM* | nt
CC(C)(C)CC(C)(C)NC(=O)C(C1CC1)N1C(=O)C(=O)c2ccccc21 (stereo not given) | nt | 22.3 | nt | nt | nt | nt
Cc1cc(N(C)C)c(C)cc1/C=C/c1ccnc2ccccc12 | 12.5% | nt | nt | -26.0% | nt | nt
NC(=O)c1ccc(Sc2nnc(-c3cccs3)n2CC2CCCO2)c([N+](=O)[O-])c1 (stereo not given) | 11.2µM* | 15.5 | 15.0% | 7.94µM* | 0.8% | 24.7%
Cc1ccc(-n2c(O)c(C=Nc3ccc4c(c3)OCO4)c3ccccc3c2=O)cc1C | nt | -39.1 | -4.8% | nt | 1.0% | -11.8%
O=C(Nc1nc2c(Cl)cccc2s1)c1ccc(S(=O)(=O)N2CCc3ccccc32)cc1 | ? | -28.6 | ? | ? | nt | nt
Cc1ccc(Nc2ncnc3nc[nH]c23)cc1 | -20.7% | nt | nt | -7.9% | nt | nt
Cc1cc(=O)n(-c2ccccc2)n1C | ? | 8.8 | nt | 5.01µM*! | -0.7% | nt
CC(C)(C)c1csc(NC(=O)CSc2nc3ccccc3c(=O)[nH]2)n1 | nt | -106.9* | 8.5% | nt | 14.6% | -5.2%
CCOC(=O)[C@@H](C#N)[C@@H](Cc1ccccc1)c1ccco1 | nt | nt | nt | nt | nt | 1.5%
CC(=O)Nc1cccc(NC(=O)c2cc3c(=O)n4cccc(C)c4nc3n2C)c1 | -8.1% | ? | 18.3%[46.1 µM] | -4.8% | nt | nt
COC(=O)c1scc(C)c1NC(=O)Nc1ccccc1 | -4.2% | -99.0* | 0.7% | nt | 19.0% | -3.2%[46.1 µM]
COc1ccc(OC)c(-c2csc(NC(=O)COC(=O)C3(C)CC3(Cl)Cl)n2)c1 (stereo not given) | nt | 10.6 | nt | nt | 14.1µM* | nt
COc1ccc(-c2cc(NC=O)c3ncc(-c4cccc(C(C)=O)c4)n3c2)cc1 | ? | 18.4 | nt | 12.6µM* | nt | nt
FC(F)(F)c1cc(-c2ccc(Cl)cc2)nc(NCc2cccnc2)n1 | ? | -27.0 | -25.8% | ? | 11.2µM* | -20.9%
CCOC(=O)c1c(C)[nH]c(-c2csc(N)n2)c1C | -24.0% | -81.2* | ? | ? | ? | ?
CCN(Cc1ccccc1)C(=O)c1[nH]c2ccc(OC)cc2c1C | -19.5% | -17.8 | -43.6%[46.1 µM] | -13.8% | 1.6% | 1.4%[46.1 µM]
COc1ccc([C@@H]2CC=C(C(=O)O)CN2S(=O)(=O)c2ccc(C)cc2)cc1OC | -16.0% | -64.2* | nt | -3.4% | 18.4% | nt
CC(C)c1ccc(CNc2n[nH]c(-c3ccco3)n2)cc1 | -5.3% | 98.8 | 8.0%[46.1 µM] | -10.2% | nt | 6.1%[46.1 µM]

Source: PubChem
